The record followed here is PubChem BioAssay.

The nature of experiment [1]: inhibitors of TNFa-induced NFkB p65 translocation, primary screen, imaging, HUVEC, MLSMR starter and 10KST1 sets (AID 438;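 active = inhibition above 20% together with a positive visual image hit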;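 also: compound added about 3h40 before a 20 min TNFalpha stimulation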;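 as to inhibition: signal is the nuclear over cytoplasmic p65 intensity ratio per well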). The settings on record: HUVEC TNFa-induced p65 nuclear translocation; cell count: measured here: nuclei count (cytotoxicity indicator), at 2.08 µM; inhibition: at 2 µM, stronger effect = higher value, 0% TNFa-plus-vehicle, 100% no-TNFa wells.
Experiment [2] is described as follows: inhibitors of mutant huntingtin aggregation, primary screen, imaging, exon1htt(103Q)mCFP cells, high-content imaging (AID 483;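 active = visual image review flags a hit and inhibition of aggregation exceeds 20%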;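 also: compound exposure lasted 3 days before fixation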;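 as to nuclei count: percent of the per-plate median nuclei count of sample wells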). The settings on record: exon1htt(103Q)mCFP cell line, aggregate imaging, at 2 µM; inhibition of aggregation: stronger effect = higher value; nuclei count: measured here: cell count, toxicity.
The nature of experiment [3]: inhibitors of E-selectin induction by TNFa, primary screen, imaging, HUVEC, immunofluorescence, MLSMR starter and 10KST1 sets (AID 487;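 active = visually confirmed hit in the image check and inhibition above 20%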;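 as to inhibition: signal is fraction of cell area covered by stained E-selectin grains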;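 as to nuclei count: 100% = median nuclei count of all wells on the same plate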). To be noted: HUVEC TNFalpha-induced E-selectin immunofluorescence imaging, at 2 µM; inhibition: stronger effect = higher value; nuclei count: measured here: cell number, toxicity.
The target in experiment [4] is Voltage-gated potassium channel subunit beta-2 (Rattus norvegicus) (UniProt P62483). The experiment can be described thus: KvBeta enzyme negative modulators, primary screen, biochemical, NADPH fluorescence (AID 622;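 active = fluorescence slope higher than the sample average by over 3 SD, cut at about -0.22 in these data, passing the limit was not always enough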;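 also: slope of raw intensity against log time taken from 70 to 1610 s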). To be noted: recombinant KvBeta, 4-cyanobenzaldehyde reduction, at 10 µM, stronger effect = higher value.
Chain of Voltage-gated potassium channel subunit beta-2 (Rattus norvegicus) (P62483 whole entry, looked up): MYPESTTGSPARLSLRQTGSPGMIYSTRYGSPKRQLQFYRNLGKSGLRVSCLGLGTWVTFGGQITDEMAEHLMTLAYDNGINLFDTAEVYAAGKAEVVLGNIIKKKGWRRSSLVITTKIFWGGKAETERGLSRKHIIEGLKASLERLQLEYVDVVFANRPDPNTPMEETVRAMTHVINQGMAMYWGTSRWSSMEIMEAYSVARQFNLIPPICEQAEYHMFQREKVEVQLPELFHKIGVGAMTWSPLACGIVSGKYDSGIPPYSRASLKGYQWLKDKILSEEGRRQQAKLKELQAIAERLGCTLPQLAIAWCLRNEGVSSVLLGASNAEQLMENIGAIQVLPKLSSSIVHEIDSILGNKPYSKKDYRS
For experiment [5] the target is unchanged. Description: KvBeta positive modulators, primary screen, biochemical, NADPH fluorescence (AID 623;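 active = NADPH fluorescence slope more negative than the mean of all samples by about 3 SD, 99.7% confidence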;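 also: fluorescence intensity change per second fitted from 20 to 320 s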). To be noted: Recombinant KvBeta, NADPH fluorescence decrease slope, 10 min; at 10 µM; stronger effect = lower value.
Experiment [6] has as its target Alpha-2C adrenergic receptor (Homo sapiens) (UniProt P18825). Description: modulators of alpha2C/GIRK thallium flux, primary screen, cell-based, HEK293 alpha2C/GIRK1/2 (AID 624;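 active = fluorescence slope after compound addition differing from the mean of all screened samples at 99.7% confidence, in either direction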;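 also: slope of fluorescence ratio to pre-addition baseline per second over 15 to 24 s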). To be noted: thallium flux BTC fluorescence, at 10 µM, actives lie on both sides.
A short description of experiment [7]: inhibitors of Sendai virus-induced IRF3 signaling, primary screen, TLR/RLR signaling modifier project, cell-based, Sendai virus stimulus, luciferase, 10K MLSCN set (AID 602276;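 active = inhibition at or above 50% at 10 µM; inactive = inhibition below 50%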;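 also: firefly luciferase from ISG56 promoter only with Renilla not read in this screen; 0% = Sendai virus plus DMSO and 100% = medium plus DMSO without virus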). The settings on record: HEK293 RL24 IRF3 luciferase reporter, at 10 µM, stronger effect = higher value.
Experiment [8] can be described thus: inhibitors of poly I:C-induced TLR3 signaling, primary screen, cell-based, poly I:C stimulus, luciferase, 10K MLSCN set (AID 602277). To be noted: HEK293-TLR3 RL24 IRF3 luciferase reporter, at 10 µM, stronger effect = higher value. Background: Reporter assays use an easily measured gene product as a stand-in for the process of interest.

Activity calls are given as the source filed them.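 The calls were made as follows, unless noted: active = inhibition of the reporter signal at or above 50%; inactive = inhibition below 50%.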

Chain of Alpha-2C adrenergic receptor (Homo sapiens) (P18825 whole entry, looked up): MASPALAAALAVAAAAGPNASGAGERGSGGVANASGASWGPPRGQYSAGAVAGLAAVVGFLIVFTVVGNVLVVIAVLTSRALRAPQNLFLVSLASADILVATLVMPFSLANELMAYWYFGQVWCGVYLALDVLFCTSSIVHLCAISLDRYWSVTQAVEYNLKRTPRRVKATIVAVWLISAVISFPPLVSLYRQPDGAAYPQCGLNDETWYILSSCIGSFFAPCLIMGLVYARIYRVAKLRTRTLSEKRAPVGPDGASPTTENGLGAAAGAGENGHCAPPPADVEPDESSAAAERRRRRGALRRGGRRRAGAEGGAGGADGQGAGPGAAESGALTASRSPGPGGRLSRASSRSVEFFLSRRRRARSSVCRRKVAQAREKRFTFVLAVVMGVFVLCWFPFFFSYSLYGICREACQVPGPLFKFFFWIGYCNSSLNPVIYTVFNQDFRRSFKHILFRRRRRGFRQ

Broadly, the inhibition is the change of the read-out against control, counted positive when it falls. On to `N#Cc1nc(-c2ccco2)oc1NCc1ccco1`, for which the cell count in experiment [1] came to 658. The inhibition in experiment [1] is -9.1% (inactive); in experiment [3] it was -12.2% (inactive); in experiment [7], -2.68% (inactive); in experiment [8], -30.9% (inactive). Also, the inhibition of aggregation in experiment [2] is -10.1% (inactive). The figures for the nuclei count in experiment [2] and in experiment [3] were 120% and 98.2%, respectively. Further, in experiment [4], the fluorescence slope is -0.375 (inactive). In experiment [5], the NADPH fluorescence slope is 5.2e-05 (inactive). In addition, the slope in experiment [6] is 0.00582 (inactive).

For the compound `Cc1ccc(-c2cc(C(F)(F)F)n3nc(C(=O)N4CCCC4)cc3n2)cc1`, in experiment [1], the cell count is 336. In addition, the inhibition in experiment [1] was 5.5% (inactive); in experiment [3], -148% (inactive); in experiment [7], -0.996% (inactive); in experiment [8] it was -25.5% (inactive). Moreover, the inhibition of aggregation in experiment [2] is 13.3% (inactive). Also, the nuclei count in experiment [2] was 107%; in experiment [3], 127%. Also, in experiment [4], the fluorescence slope was -0.512 (inactive). Besides, the NADPH fluorescence slope in experiment [5] was -1.4e-05 (inactive). In experiment [6], the slope was 0.00691 (inactive).

For the compound `CCOC(=O)CNC(=O)CSc1ncnc2c1cnn2Cc1ccccc1`, the cell count in experiment [1] was determined as 597. Also, the inhibition is 12.6% (inactive) in experiment [1], -157% (inactive) in experiment [3], 2.57% (inactive) in experiment [7] and 24.8% (inactive) in experiment [8]. For the same compound, the inhibition of aggregation in experiment [2] was -12.1% (inactive). The results for the nuclei count in experiment [2] and in experiment [3] were 103% and 134%, respectively. In addition, the fluorescence slope in experiment [4] was -0.374 (inactive). Also, the NADPH fluorescence slope in experiment [5] is -0.000157 (inactive). Besides, the slope in experiment [6] is 0.0067 (inactive).

In the case of `CCc1nnc2c3cnn(-c4ccccc4)c3ncn12`, the cell count in experiment [1] was 402. In addition, the inhibition in experiment [1] was -2.9% (inactive); in experiment [3], -25.5% (inactive); in experiment [7], -19% (inactive); in experiment [8], -77% (inactive). In addition, the inhibition of aggregation in experiment [2] was -11.8% (inactive). The nuclei count in experiment [2] came to 103%; in experiment [3], 125%. In addition, the fluorescence slope in experiment [4] is -0.616 (inactive). In addition, the NADPH fluorescence slope in experiment [5] was 7.6e-06 (inactive). Moreover, in experiment [6], the slope was 0.00633 (inactive).

For `CCOC(=O)Cn1c(CN2CCN(c3cccc(Cl)c3)CC2)nc2c1c(=O)[nH]c(=O)n2C`, the cell count in experiment [1] turned out to be 669. Further, the inhibition is 0% (inactive) in experiment [1], 6.7% (inactive) in experiment [3], 16.4% (inactive) in experiment [7] and 32.5% (inactive) in experiment [8]. Besides, the inhibition of aggregation in experiment [2] is -3.2% (inactive). Besides, the results for the nuclei count in experiment [2] and in experiment [3] were 111% and 120%, respectively. In experiment [4], the fluorescence slope is -0.583 (inactive). Also, the NADPH fluorescence slope in experiment [5] is -1.7e-05 (inactive). For the same compound, in experiment [6], the slope is 0.00641 (inactive).

Regarding `Cc1c(NC(=O)c2ccc(CN3CCc4ccccc4C3)cc2)c(=O)n(-c2ccccc2)n1C`, the cell count in experiment [1] turned out to be 593. For the same compound, the inhibition was -5.6% (inactive) in experiment [1], -70.8% (inactive) in experiment [3], 5.86% (inactive) in experiment [7] and 7.1% (inactive) in experiment [8]. The inhibition of aggregation in experiment [2] is -45.4% (inactive). Further, the nuclei count is 110% in experiment [2] and 142% in experiment [3]. Moreover, the fluorescence slope in experiment [4] is -0.403 (inactive). The NADPH fluorescence slope in experiment [5] was -4.1e-05 (inactive). The slope in experiment [6] is 0.0063 (inactive).

Take `CCOc1ccc(-n2cc(C(=O)N3CCN(C)CC3)c3cc(OC)c(OC)cc3c2=O)cc1`: in experiment [1], the cell count is 393. Moreover, the inhibition was 8.8% (inactive) in experiment [1], -54.1% (inactive) in experiment [3], -29.8% (inactive) in experiment [7] and -2.36% (inactive) in experiment [8]. Also, the inhibition of aggregation in experiment [2] is 0.2% (inactive). Also, the nuclei count in experiment [2] was 99.4%; in experiment [3], 121%. Besides, in experiment [4], the fluorescence slope is -0.524 (inactive). Moreover, in experiment [5], the NADPH fluorescence slope was 1.6e-05 (inactive). Further, the slope in experiment [6] is 0.007 (inactive).

Consider `O=C(Nc1ccccc1N1CCCCC1)c1ncoc1-c1ccc(F)cc1`, for which the cell count in experiment [1] is 426. In addition, the inhibition in experiment [1] is -1.8% (inactive); in experiment [3], -180% (inactive); in experiment [7], -3.24% (inactive); in experiment [8], -51.9% (inactive). For the same compound, the inhibition of aggregation in experiment [2] is -0.9% (inactive). In addition, the nuclei count in experiment [2] came to 87.1%; in experiment [3], 122%. The fluorescence slope in experiment [4] is -0.424 (inactive). In experiment [5], the NADPH fluorescence slope is 4.4e-06 (inactive). In addition, in experiment [6], the slope was 0.00948 (inactive).

With `Cc1ccc(S(=O)(=O)N2CCC(C(=O)N3CCC[C@H]3C(=O)NCc3ccccc3)CC2)cc1`, the cell count in experiment [1] was found to be 340. In addition, the inhibition was 3.6% (inactive) in experiment [1], -35% (inactive) in experiment [3], 13.5% (inactive) in experiment [7] and 23.1% (inactive) in experiment [8]. The inhibition of aggregation in experiment [2] is -6.4% (inactive). The nuclei count stood at 108% in experiment [2] and 133% in experiment [3]. In addition, the fluorescence slope in experiment [4] is -0.453 (inactive). In addition, in experiment [5], the NADPH fluorescence slope is 8.3e-05 (inactive). Moreover, the slope in experiment [6] is 0.00735 (inactive).

On to `N#Cc1c2n(c(=O)[nH]c1=O)CCCCC2`, for which, in experiment [1], the cell count was found to be 270. The inhibition in experiment [1] is 14.4% (inactive); in experiment [3] it was 16.1% (inactive); in experiment [7] it was -7.37% (inactive); in experiment [8] it was 0.231% (inactive). Besides, the inhibition of aggregation in experiment [2] is 18.2% (inactive). For the same compound, the nuclei count came out at 113% in experiment [2] and 110% in experiment [3]. Also, the fluorescence slope in experiment [4] is -0.5 (inactive). Also, in experiment [5], the NADPH fluorescence slope was -0.000252 (inactive). In addition, the slope in experiment [6] is 0.00665 (inactive).

As to `Cc1cc(Cl)cc2c1NC(=O)[C@]21[C@@H]2C(=O)N(Cc3ccccc3)C(=O)[C@@H]2[C@@H]2CCCN21`, in experiment [1], the cell count came to 556. For the same compound, the inhibition in experiment [1] is -18.1% (inactive); in experiment [3] it was -65.1% (inactive); in experiment [7], 15.5% (inactive); in experiment [8], 27.9% (inactive). Besides, in experiment [2], the inhibition of aggregation was -7.5% (inactive). For the same compound, the nuclei count came out at 115% in experiment [2] and 107% in experiment [3]. In experiment [4], the fluorescence slope was -0.619 (inactive). Besides, in experiment [5], the NADPH fluorescence slope was -3.2e-05 (inactive). The slope in experiment [6] is 0.00523 (inactive).

For the compound `C/C=C/CSc1nc2c(c(=O)[nH]c(=O)n2C)n1Cc1ccc(C)cc1`, in experiment [1], the cell count stood at 693. Besides, the inhibition in experiment [1] was -6.9% (inactive); in experiment [3] it was -43.7% (inactive); in experiment [7], -3.97% (inactive); in experiment [8], 18.2% (inactive). Also, the inhibition of aggregation in experiment [2] was -5% (inactive). Also, the values for the nuclei count in experiment [2] and in experiment [3] were 116% and 112%, respectively. For the same compound, in experiment [4], the fluorescence slope was -0.542 (inactive). Moreover, in experiment [5], the NADPH fluorescence slope is -3.9e-05 (inactive). Moreover, in experiment [6], the slope was 0.0074 (inactive).

For the compound `CCC1SC2=NC(C)=C(C(=O)OC)C(c3ccc(C)cc3)N2C1=O` (centres undefined), the cell count in experiment [1] was determined as 562. In addition, the inhibition was -11.1% (inactive) in experiment [1], -57.6% (inactive) in experiment [3], -10.4% (inactive) in experiment [7] and -17.2% (inactive) in experiment [8]. The inhibition of aggregation in experiment [2] was -9.6% (inactive). Also, the nuclei count came to 111% in experiment [2] and 103% in experiment [3]. The fluorescence slope in experiment [4] is -0.591 (inactive). Also, the NADPH fluorescence slope in experiment [5] is -6.5e-05 (inactive). Further, the slope in experiment [6] is 0.0061 (inactive).

`CN(c1ccccc1C(N)=O)S(=O)(=O)c1ccccc1`: the cell count in experiment [1] stood at 385. Also, the inhibition in experiment [1] was -2.9% (inactive); in experiment [3] it was -266% (inactive); in experiment [7] it was 13% (inactive); in experiment [8], 22.7% (inactive). In experiment [2], the inhibition of aggregation was -21.8% (inactive). Also, the values for the nuclei count in experiment [2] and in experiment [3] were 95.6% and 108%, respectively. Further, in experiment [4], the fluorescence slope was -0.355 (inactive). Moreover, the NADPH fluorescence slope in experiment [5] is 1.6e-05 (inactive). For the same compound, the slope in experiment [6] is 0.00547 (inactive).
